Assay results: PubChem BioAssay AID743156 (Broad Institute, 2013)
This is one part of the list. A number with no mark means an inactive call. Active and inactive are the calls of the source.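 How the source made its calls: active means mean inhibition across replicates of at least 20% with every single replicate also at 20% or more; inconclusive means mean inhibition at least 20% but some replicate falls below 20%; inactive means mean inhibition under 20% and not all replicates reach it.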

Each compound was assayed on PglD UDP-4-amino-sugar N-acetyltransferase (Campylobacter jejuni) (assay: PglD acetyltransferase inhibitors, confirmation, biochemical, DTNB absorbance, single point, cherry-picked samples (AID 743156;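 further: initial rate of CoA release by acetyl transfer from AcCoA to the UDP-4-amino sugar; 0% = median of neutral control wells and 100% = median of positive control wells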)). Settings: Purified C. jejuni PglD, DTNB absorbance 412 nm; at 20 µM; hits give high values.

Row | Compound | inhibition
1 | O=S1(=O)CC(NCc2ccccc2)C(Nc2ccc(Cl)cc2)C1 (configuration not stated) | -7.57%
2 | CC(NC(=O)c1ccc(Cl)cc1)C(=O)N1CCCCC1 (configuration not stated) | 0.85%
3 | O=C(Nc1ccc(Sc2ccc(Br)cc2)cc1)c1ccco1 | 11.2%
4 | Cc1ccc(C2=C/C(=C\c3cccnc3)C(=O)O2)cc1 | 7.97%
5 | Cc1ccc(S(=O)(=O)N2CCC(C(=O)NCC3CCCO3)CC2)cc1 (configuration not stated) | -10.7%
6 | CSc1ccc(S(=O)(=O)NCc2ccc(Cl)cc2)cc1 | 3.66%
7 | CCCCC(=O)Nc1ccc(C(=O)NCCCn2ccnc2)cc1 | -0.586%
8 | O=C(NCc1ccncc1)C1CCN(C(=O)c2cccc(Cl)c2)CC1 | 2.21%
9 | CC(C)CCNC(=O)c1ccc2c(Cl)c3c(nc2c1)CCC3 | 2.89%
10 | COc1ccc(NC(=O)C2=NNC(=O)CC2)cc1S(=O)(=O)N1CCCCC1 | -3.63%
11 | Cc1ccc(NC(=O)CNCc2ccccn2)cc1S(=O)(=O)N(C)C | -5.07%
12 | CCCOc1ccc(F)cc1-c1cc(C(=O)Nc2ccc(F)cc2)[nH]n1 | 3.61%
13 | C=CCOC(=O)C1=C(C)NC(SCC(=O)OCC)=C(C#N)C1c1ccc(C)cc1 (configuration not stated) | 0.793%
14 | CCOc1ccc(OCc2ccc(C(=O)N(C)c3ccccc3)o2)cc1 | 1.37%
15 | CC(=O)Nc1ccc(OC(=O)COc2ccc(Br)cc2)cc1 | 1.84%
16 | C=CC1=C(C(=O)O)N2C(=O)[C@@H](NC(=O)/C(=N/OCC(=O)O)c3csc(N)n3)[C@H]2SC1 | 37.4% (active)
17 | CC(C)(C)c1ccc(CN2C(=O)c3ccccc3S2(=O)=O)cc1 | 2.98%
